# According to ChEMBL document CHEMBL1201862, “PubChem BioAssay data set” (2004):
# The whole screen tested about 400,000 compounds, of which about 2,100 (0.53%) were called active. Inconclusive results (about 14%) are left out. The sample holds actives, similar compounds and a random draw of the others, so the mix is not that of the screen. How the calls were made is not given here.
# Biological target: Ataxin-2 (Homo sapiens) (UniProt Q99700)
# Test: qHTS for Inhibitors of ATXN expression.
# Format: functional
# Chain of Ataxin-2 (Homo sapiens) (Q99700 whole entry): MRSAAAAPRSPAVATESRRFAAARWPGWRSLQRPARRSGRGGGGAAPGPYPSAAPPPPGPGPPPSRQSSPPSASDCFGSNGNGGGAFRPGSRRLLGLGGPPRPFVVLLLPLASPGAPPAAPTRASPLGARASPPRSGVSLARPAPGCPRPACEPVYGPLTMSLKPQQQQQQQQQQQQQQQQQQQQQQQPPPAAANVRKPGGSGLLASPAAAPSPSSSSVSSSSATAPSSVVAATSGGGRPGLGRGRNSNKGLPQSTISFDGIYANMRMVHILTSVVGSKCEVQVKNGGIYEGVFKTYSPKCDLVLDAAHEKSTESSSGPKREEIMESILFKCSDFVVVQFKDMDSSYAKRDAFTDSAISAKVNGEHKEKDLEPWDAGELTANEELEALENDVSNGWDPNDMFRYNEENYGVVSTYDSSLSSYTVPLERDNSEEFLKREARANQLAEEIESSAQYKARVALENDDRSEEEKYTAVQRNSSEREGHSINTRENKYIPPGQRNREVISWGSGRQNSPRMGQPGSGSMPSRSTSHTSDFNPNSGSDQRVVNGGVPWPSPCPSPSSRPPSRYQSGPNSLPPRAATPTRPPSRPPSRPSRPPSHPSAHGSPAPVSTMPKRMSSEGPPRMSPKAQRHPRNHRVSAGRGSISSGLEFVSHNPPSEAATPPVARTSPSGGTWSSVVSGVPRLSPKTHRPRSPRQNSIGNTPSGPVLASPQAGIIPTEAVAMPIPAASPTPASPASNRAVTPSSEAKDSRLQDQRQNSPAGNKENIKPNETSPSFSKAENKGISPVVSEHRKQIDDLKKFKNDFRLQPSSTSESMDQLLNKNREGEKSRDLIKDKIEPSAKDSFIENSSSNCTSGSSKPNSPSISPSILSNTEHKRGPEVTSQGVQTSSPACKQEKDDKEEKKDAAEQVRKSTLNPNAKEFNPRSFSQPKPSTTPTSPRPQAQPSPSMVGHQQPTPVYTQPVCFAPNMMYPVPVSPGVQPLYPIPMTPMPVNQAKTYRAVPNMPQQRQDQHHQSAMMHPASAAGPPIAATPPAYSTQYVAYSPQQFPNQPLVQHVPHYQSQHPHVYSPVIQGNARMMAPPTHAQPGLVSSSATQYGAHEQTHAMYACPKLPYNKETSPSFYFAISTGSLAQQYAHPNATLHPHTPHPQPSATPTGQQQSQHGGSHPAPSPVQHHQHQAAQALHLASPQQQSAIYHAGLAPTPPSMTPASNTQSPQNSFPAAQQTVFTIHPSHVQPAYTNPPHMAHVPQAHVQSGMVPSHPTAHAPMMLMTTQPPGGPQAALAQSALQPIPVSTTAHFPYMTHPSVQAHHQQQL
row,Compound,Potency
1,N#Cc1c(N)n(CCOC(=O)c2cccc([N+](=O)[O-])c2)c2nc3ccccc3nc12,inactive
2,Cc1c(Br)c(=O)oc2c(Br)c(O)ccc12,inactive
3,Cc1ccc(S(=O)(=O)N2CCN(C(=O)CN3C(=O)c4ccc([N+](=O)[O-])cc4C3=O)CC2)cc1C,inactive
4,Oc1ccccc1/C=N/n1c(S)nnc1-c1ccccc1,inactive
5,O=C(/C(=C/c1ccc(Cl)cc1)c1nc2ccccc2[nH]1)c1ccccc1,39.8 µM (active)
6,CCOC(=O)Cc1cnc(NC(=O)CSc2nc(C)c(CC)c(O)n2)s1,inactive
7,Cc1cccn2c(=O)c3cc(C(=O)NC(C)c4ccccc4)c(=N)n(CCCO)c3nc12 (stereo not given),inactive
8,CN(C)c1ccc(/C=C/c2cccc[n+]2[O-])cc1,inactive
9,COC(=O)c1c(C)[nH]c(C(=O)NCCc2ccc(S(N)(=O)=O)cc2)c1C,inactive
10,NNc1nc(-c2ccccc2)c2ccccc2n1,inactive
11,O=C(C1CCN(c2ncnc3c2nc2n3CCCCC2)CC1)N1CCN(c2ccc(F)cc2)CC1,22.4 µM (active)
12,O=C(NC(c1ccc(Cl)cc1)c1cccnc1)C1CCN(CCOc2ccc(Cl)cc2Cl)CC1 (stereo not given),39.8 µM (active)
13,Cc1ccccc1CSc1nnc(-c2cnccn2)n1C,inactive
14,Cc1ccc(NC(=O)/C(C#N)=C/c2cn(CC(=O)NCc3ccco3)c3ccccc23)cc1C,inactive
15,CCOC(=O)/C=c1\s/c(=C\c2ccc3cc(OC)ccc3c2)c(=O)n1CC(=O)NCc1ccc2c(c1)OCO2,inactive
16,Oc1c(C(Nc2cccc(C(F)(F)F)c2)c2ccncc2)ccc2cccnc12 (stereo not given),inactive
17,O=S(=O)(NC1CCSc2ccccc21)c1ccc(Cl)nc1 (stereo not given),inactive
18,COc1cc(/C=C/C(=O)c2ccc3c(c2)OCO3)cc(Cl)c1O,inactive
19,COc1cccc(NC(=O)c2sc3nc(C)c(C(=O)Nc4ccc(C)cc4C)c(-c4ccc(Br)cc4)c3c2N)c1,inactive
20,CC(C)(C)OC(=O)NCc1ccc(NC(=O)c2[nH]cnc2C(=O)N[C@@H](Cc2ccccc2)C(=O)OCc2ccccc2)cc1,35.5 µM (active)
21,COc1ccc(CNC(=O)CCC(=O)c2ccccc2)cc1,inactive
22,COc1ccc(CCNC(=O)C(=O)NCc2ccc(Cl)cc2)cc1OC,inactive
23,O=[N+]([O-])c1ccc(-c2csc(N3CCCCCC3)n2)cc1,inactive
24,Cn1c(-c2c(N)n(CCCc3ccccc3)c3nc4ccccc4nc23)nc2ccccc21,inactive
25,Cc1cc(S(=O)(=O)N2CCCC2)ccc1OCC(=O)Nc1ccc(C(N)=O)cc1,inactive

row,Compound,Potency
1,O=C(CC[C@H]1O[C@@H](n2ccc(=O)[nH]c2=O)[C@H](O)[C@@H]1O)N[C@H](Cc1ccccc1)C(=O)NCCCN1CCCC1=O,inactive
2,CC1=NN2C(=N)/C(=C\c3cc(C)n(-c4cccc(C)c4)c3C)C(=O)N=C2S1,inactive
3,O=C(Cc1cc(O)nc(O)n1)NCCN1CCOCC1,inactive
4,Nc1cc([N+](=O)[O-])ccc1Nc1ccc(O)cc1,44.7 µM (active)
5,CC(=O)c1ccccc1NCC(=O)Nc1ccc(C)cc1,inactive
6,CC(C)C(C)(C#N)NC(=O)CSc1nnc(C(F)(F)F)n1C (stereo not given),inactive
7,CC(C)CC(N)c1csc(NC(=O)c2cc(C(C)(C)C)nn2Cc2ccccc2)n1 (stereo not given),31.6 µM (active)
8,O=C(NCc1ccc(F)cc1)c1ccc(CS(=O)(=O)c2ccc(Br)cc2)o1,inactive
9,O=C1[C@H](Cc2ccccc2)NCC=CC[C@@H](c2ccc(Cl)cc2)N1Cc1ccc(Cl)cc1,28.2 µM (active)
10,CCCCCCc1cc2cc(-c3nnc(-c4ccccc4O)o3)c(=O)oc2cc1O,inactive
11,CN1/C(=C/C=C/c2n(C)c3cc([N+](=O)[O-])c([N+](=O)[O-])cc3[n+]2C)C(C)(C)c2ccccc21,7.94 µM (active)
12,COc1cc(C(CCN2CCCC2)c2c(OC)cc(OC)c3c(-c4ccccc4)cc(=O)oc23)cc(OC)c1OC (stereo not given),22.4 µM (active)
13,CCc1ccccc1NC(=O)CN(C)C(=O)Cn1ncc(Cl)c(Cl)c1=O,35.5 µM (active)
14,CCN(CC)C(=O)CSc1nc2ccccc2c(=O)n1CCC(=O)N1CCN(c2ccccc2)CC1,inactive
15,COc1ccc(C2CC(c3ccc(C(F)(F)F)cc3)=NN2c2ccc(S(N)(=O)=O)cc2)cc1 (stereo not given),inactive
16,COc1ccc(/C=C/C(=O)C2C(=O)C=C(C)OC2=O)cc1O (stereo not given),inactive
17,CC1=CC(=O)C=C/C1=C(/c1ccc(O)cc1C)c1ccccc1S(=O)(=O)O,inactive
18,COc1cccc(CN2CCNC(=O)C2CC(=O)NC2CCOCC2)c1OC (stereo not given),inactive
19,O=C(Nc1cccc(NC(=O)c2cccc([N+](=O)[O-])c2)n1)c1cccc([N+](=O)[O-])c1,inactive
20,CN(C)CCCN(C(=O)c1ccco1)c1nc2ccc(Cl)cc2s1,39.8 µM (active)
21,CC(C)C(N)c1csc(NC(=O)Nc2cccc(C(F)(F)F)c2)n1 (stereo not given),35.5 µM (active)
22,OCc1ccc(N=Nc2ccccc2)cc1,inactive
23,O=C(NCc1ccccc1)c1cnc2ccccc2c1O,inactive
24,CCOc1ccc(CNC(=O)C2CCCN(c3nnc(C)c4c(C)n(-c5ccccc5)nc34)C2)cc1 (stereo not given),15.8 µM (active)
25,Cc1c(C=O)c(C=O)c(C)n1Cc1ccccc1,35.5 µM (active)

row,Compound,Potency
1,CC(OC(=O)c1ccc([N+](=O)[O-])s1)C(=O)NC1CCCCC1C (stereo not given),inactive
2,CCCCCn1nc(-c2ccccc2)c2nc3ccccc3nc21,inactive
3,CCOc1ccc(S(=O)(=O)Nc2cc(S(=O)(=O)N3CCOCC3)ccc2OC)cc1,inactive
4,CCn1cc(C2C3=C(O)CCCC3=NC(C)=C2C(=O)Nc2ccc(Br)cn2)c(C)n1 (stereo not given),inactive
5,CC(C)(C)c1cc(CP(=O)(c2ccccc2)c2ccccc2)cc(C(C)(C)C)c1O,inactive
6,O=C1c2ccccc2-c2onc3ccc(Oc4ccccc4)c1c23,20 µM (active)
7,CCOC(=O)N1CCN(c2nc(-c3ccccc3)c3cc(C)ccc3n2)CC1,inactive
8,CC(C)(C)NC(=O)NCc1cccnc1,inactive
9,COc1cc([N+](=O)[O-])cc(/C=C2/SC(=S)N(Cc3ccccc3)C2=O)c1O,20 µM (active)
10,Cc1ccc2nc(Cl)nc(-c3ccccc3)c2c1,inactive
11,CCCNC(=O)c1c(N)n(-c2cccc(OC)c2)c2nc3ccccc3nc12,inactive
12,c1ccc(-c2nc(N3CCCCC3)nc3ccccc23)cc1,inactive
13,O=C(N/N=C/c1ccc([N+](=O)[O-])o1)c1cc2ccccc2o1,10 µM (active)
14,O=C(NC(=S)N1CCN(c2ccc(Cl)cc2[N+](=O)[O-])CC1)c1cccs1,17.8 µM (active)
15,Cc1ccc(N2C(=O)C3C(C(=O)c4ccccc4)=NN(c4ccccc4)C3C2=O)cc1 (stereo not given),inactive
16,COc1ccc(S(=O)(=O)NCc2ccco2)cc1C(=O)N1CCOCC1,inactive
17,CCOC(=O)C1=C(C)OC(N)=C(C#N)C1c1cccs1 (stereo not given),inactive
18,Cc1cccc(NC(=S)N(CCCN2CCCC2)Cc2cccn2Cc2ccc(Cl)cc2)c1,25.1 µM (active)
19,C=C(C)CNC(=O)c1ccc2nc(Cc3ccc(OC)cc3)oc2c1,inactive
20,CC1=C(C(=O)N(C(C)C)C(C)C)CC(CC(=O)NC(c2ccccc2)c2ccccc2)C(=O)N1CCC1=CCCCC1 (stereo not given),39.8 µM (active)
21,O=S(=O)(CCSc1ccccn1)c1nc2ccccc2s1,22.4 µM (active)
22,COC(=O)c1ccc(N/C=C\C(=O)c2ccc3c(c2)OCO3)cc1,inactive
23,NC(=O)C1=CC2C3C=CC2(O)C(=O)OC3O1 (stereo not given),16.8 µM (active)
24,COc1ccc(-c2nc3c(-c4ccc(Cl)cc4)cnn3cc2C)cc1F,inactive
25,C=CCSc1nc2c(N)ncnc2n1C1OC(CO)C(O)C1O (stereo not given),inactive

row,Compound,Potency
1,Nc1nnc(SCC(=O)NNC(=O)c2ccc([N+](=O)[O-])cc2)s1,inactive
2,COc1ccc(CNc2nc(C)cc(C)c2C#N)cc1,inactive
3,CN(C(=O)COC(=O)c1nnc(O)c2ccccc12)c1ccccc1,inactive
4,COC(=O)C1=CN(CCCN2CCCC2=O)C=C(C(=O)OC)C1c1ccccc1C(F)(F)F,inactive
5,O=C(CN(C(=O)c1ccccc1Cl)C1CCCCC1)Nc1ccc(Cl)c([N+](=O)[O-])c1,35.5 µM (active)
6,Cc1c(O)ccc2c(CN3CCN(Cc4ccccc4)CC3)cc(=O)oc12,inactive
7,CN(C)c1ccc(/C=C/c2ccc3c4ccccc4ccc3[n+]2-c2ccccc2)cc1,11.9 µM (active)
8,O=C(c1ccc(-n2c(SCc3cc(F)ccc3F)nc3ccccc3c2=O)cc1)N1CCOCC1,inactive
9,Clc1ccc2c(N/N=C/c3cccc(Br)c3)ccnc2c1,25.1 µM (active)
10,CC1=C(C(=O)OC(C)C)C(c2ccc(Cl)cc2)n2c(s/c(=C\c3ccc(OCC(=O)O)cc3)c2=O)=N1 (stereo not given),inactive
11,Cc1ccc(NCC(=O)N/N=C/c2cccc(Br)c2)cc1,inactive
12,CCc1nc2ccccc2c(C(=O)OCC(=O)C(C)(C)C)c1C,inactive
13,CN(Cc1cccs1)c1nc(-c2cccnc2)nc2ccccc12,inactive
14,NC(c1csc(Nc2ccc(C(=O)c3ccccc3)cc2)n1)C1CCCCC1 (stereo not given),31.6 µM (active)
15,CCOc1ccc(S(=O)(=O)NCC(c2ccc3c(c2)OCO3)N2CCN(C)CC2)cc1 (stereo not given),inactive
16,CC[C@@]1(c2ccccc2OC)ON(c2ccccc2C(F)(F)F)C1=O,22.4 µM (active)
17,CCOC(=O)c1cc2c(=O)n3ccccc3nc2n(C)/c1=N\C(=O)c1c(-c2c(F)cccc2Cl)noc1C,inactive
18,CCc1c(C)c2cc3c(c(C)c2oc1=O)OCN(CCc1ccc(OC)c(OC)c1)C3,inactive
19,COc1ccc(OC)c(/C=C2\Oc3cc(OCC(=O)N4CCC[C@H]4C(=O)O)ccc3C2=O)c1,inactive
20,COc1ccccc1N1C(=O)c2cccc3c(Cl)ccc(c23)C1=O,inactive
21,CCCC(=O)Nc1ccc(C(=O)COC(=O)C2CC2C)cc1 (stereo not given),inactive
22,C[C@@H]1O[C@H](O[C@@H]2[C@H](C)O[C@H](O[C@@H]3[C@H](C)O[C@H](O[C@H]4CC[C@]5(C)[C@@H](CC[C@@H]6[C@H]5C[C@@H](O)[C@]5(C)[C@@H](C7=CC(=O)OC7)CC[C@]65O)C4)C[C@@H]3O)C[C@@H]2O)C[C@H](O)[C@@H]1O,0.224 µM (active)
23,Cc1c(O)ccc2c(-c3ccccc3)cc(=O)oc12,inactive
24,CN1CCc2ccc(NC(=O)c3ccc(C(F)(F)F)cc3)cc2C1,inactive
25,CC(C)N1CCN(CC2COc3ccccc3O2)CC1 (stereo not given),inactive
